{
  "source": "PubChem BioAssay (Tox21)",
  "note": "Records with an inconclusive call do not appear. Where a call stands in place of a potency, no number is given. Active and inactive are the calls of the source. Calls follow the shape of the dose curve; as a rule, active = well fitted cell-killing curve with a large enough effect in the repeat runs; inconclusive = weak or mixed curves, or effect the other way; inactive = no such curve, though single readings can be large or run the other way.",
  "data": [
    {"test": "qHTS assay to identify small molecule antagonists of the glucocorticoid receptor (GR) signaling pathway - cell viability counter screen (AID 720693); also: nearly all actives have a fitted effect of over 55% in size", "conditions": "GR-bla HeLa viability, CellTiter-Glo luminescence, 18 h, with 5 nM dexamethasone present; series mostly up to 58.5 µM", "text": "National Center for Advancing Translational Sciences [NCATS]\nNIH Chemical Genomics Center [NCGC]\nU.S. Environmental Protection Agency [EPA]\nNational Institutes of Environmental Health Sciences [NIEHS]\nNational Toxicology Program [NTP]\nU.S. Food and Drug Administration [FDA]\nThe Glucocorticoid receptor (GR) is one of the members of the nuclear receptor family of ligand-dependent transcription factors. GR plays a critical role in carbohydrate, protein and lipid metabolisms and programmed cell death. CellSensor GR-bla HeLa cell line (Invitrogen) contains a beta-lactamase reporter gene under the control of the glucocorticoid response element stably integrated into HeLa cells, a cervical cancer cell line that expresses glucocorticoid receptor. The activation of the reporter gene under culture conditions can be detected by fluorescence intensity. This cell line has been used to screen the Tox21 10K compound library and to identify the compounds that inhibit the GR signaling. The cytotoxicity of the Tox21 compound library against the GR-bla HeLa cell line was tested in parallel by measuring the cell viability using CellTiter-Glo assay in the same wells.\nTox21 Assay Protocol Summary:\nThe GR-bla HeLa cells were dispensed at 1500 cells/5 ul/well in 1536-well black wall/clear bottom plates using a Multidrop Combi (ThermoFisher Scientific, Waltham, MA) dispenser. After the assay plates were incubated at a 37 C/5% CO2 incubator for 4 hours, 23 nL of compounds dissolved in DMSO, positive controls or DMSO only was transferred to the assay plate by a pintool station (Kalypsys, San Diego, CA), followed by addition of 1 uL of dexamethasone (5 nM, final concentration in the well). The plates were incubated at 37 C for 18 hours. After 1 uL of LiveBLAzerTM B/G FRET substrate was added using a Flying Reagent Dispenser (Aurora Discovery, San Diego, CA), the plates were incubated at room temperature (RT) for 2 hours, and fluorescence intensity was measured by an Envision plate reader (PerkinElmer, Shelton, CT). After measurement of bla assay, 3 ul CellTiter-Glo (Promega, Madison, WI) was added to measure the cytotoxicity and the plates were then incubated at RT for 30 min. The luminescence was measured using a ViewLux (Perkin Elmer) plate reader.", "values": [
      {"smiles": "CC1(C)[C@@H](O[C@H]2O[C@H](C(=O)O)[C@@H](O)[C@H](O)[C@H]2O[C@@H]2O[C@H](C(=O)O)[C@@H](O)[C@H](O)[C@H]2O)CC[C@]2(C)[C@H]3C(=O)C=C4[C@@H]5C[C@@](C)(C(=O)O)CC[C@]5(C)CC[C@@]4(C)[C@]3(C)CC[C@@H]12", "Potency": "inactive"},
      {"smiles": "N#CCC(=O)O", "Potency": "inactive"},
      {"smiles": "CCCOC(=O)NCCCN(C)C", "Potency": "inactive"},
      {"smiles": "CO[Si](CCCNCCN)(OC)OC", "Potency": "inactive"},
      {"smiles": "CC[N+](CC)(CC(=O)Nc1c(C)cccc1C)Cc1ccccc1", "Potency": "inactive"},
      {"smiles": "O=C(c1ccccc1)c1ccc(O)c(O)c1O", "Potency": "inactive"},
      {"smiles": "Cc1nnc(NS(=O)(=O)c2ccc(N)cc2)s1", "Potency": "inactive"},
      {"smiles": "Cc1cc(C)cc(O)c1", "Potency": "inactive"},
      {"smiles": "COc1ccc([C@@H]2CC(=O)c3c(O)cc(O[C@@H]4O[C@H](CO[C@@H]5O[C@@H](C)[C@H](O)[C@@H](O)[C@H]5O)[C@@H](O)[C@H](O)[C@H]4O)cc3O2)cc1OC", "Potency": "inactive"},
      {"smiles": "OB(O)O", "Potency": "inactive"},
      {"smiles": "CC(=O)OCc1ccc2c(c1)OCO2", "Potency": "inactive"},
      {"smiles": "O=Cc1ccc(CO)o1", "Potency": "inactive"},
      {"smiles": "CCCCCNCCCCC", "Potency": "inactive"},
      {"smiles": "CCCCC(CC)COC(=O)c1ccc(C(=O)OCC(CC)CCCC)cc1", "note": "(stereo not given)", "Potency": "inactive"},
      {"smiles": "C=CC(C)(C)C", "Potency": "inactive"},
      {"smiles": "O=c1n(CCCN2CCN(c3cccc(Cl)c3)CC2)nc2ccccn12", "Potency": "inactive"},
      {"smiles": "NC(N)=S", "Potency": "inactive"},
      {"smiles": "CC(COCC(C)OC(=O)c1ccccc1)OC(=O)c1ccccc1", "note": "(stereo not given)", "Potency": "inactive"},
      {"smiles": "CCCN(CCC)C(=O)SCC", "Potency": "inactive"},
      {"smiles": "CCCCCCCCCCCC(=O)N(C)CC(=O)O", "Potency": "inactive"},
      {"smiles": "CCN(CC)CCNC(=O)c1ccc(N)cc1", "Potency": "inactive"},
      {"smiles": "NC(=O)NC(N)=O", "Potency": "inactive"},
      {"smiles": "OCCOCCOCCOCCOCCO", "Potency": "inactive"},
      {"smiles": "CN1Cc2c(N)cccc2C(c2ccccc2)C1", "note": "(stereo not given)", "Potency": "inactive"},
      {"smiles": "CC(=O)C(C)C", "Potency": "inactive"},
      {"smiles": "CC/C(C)=N/O", "Potency": "inactive"},
      {"smiles": "O=C(NCC1CCCCN1)c1cc(OCC(F)(F)F)ccc1OCC(F)(F)F", "note": "(stereo not given)", "Potency": "inactive"},
      {"smiles": "O=C(O)C1=NN(c2ccc(S(=O)(=O)O)cc2)C(=O)C1", "Potency": "inactive"},
      {"smiles": "CC(=O)OC(C)(C)C1CC=C(C)CC1", "note": "(stereo not given)", "Potency": "inactive"},
      {"smiles": "COc1ccc(N)c(OC)c1", "Potency": "inactive"},
      {"smiles": "Cc1cccc(C)c1[N+](=O)[O-]", "Potency": "inactive"},
      {"smiles": "CC(C)(C)NC[C@H](O)COc1nsnc1N1CCOCC1", "Potency": "inactive"},
      {"smiles": "CCc1cccc(O)c1", "Potency": "inactive"},
      {"smiles": "CCCCCCCCC(=O)O", "Potency": "inactive"},
      {"smiles": "C=C1C[C@]23C[C@@]1(O)CC[C@H]2[C@@]12C=C[C@H](O)[C@@](C)(C(=O)O1)[C@H]2[C@@H]3C(=O)O", "Potency": "inactive"},
      {"smiles": "CCc1cccc(CC)c1N", "Potency": "inactive"},
      {"smiles": "Cc1ccc(C(C)C)cc1", "Potency": "inactive"},
      {"smiles": "O=C(Cl)c1ccc(C(=O)Cl)cc1", "Potency": "inactive"},
      {"smiles": "COc1c2ccoc2cc2oc(=O)ccc12", "Potency": "inactive"},
      {"smiles": "CC(C)(CO)CO", "Potency": "inactive"}
    ]}
  ]
}
